In PubChem BioAssay one finds composite z-score and z-score data, which are given here for six compounds.

The structures appear in SMILES notation. The source made the active and inactive calls.

The subject of assay [1] is Plasmodium falciparum Sir2 (PF13_0152, Sir2A). Description: pfSir2 binders on small-molecule microarrays, primary screen, biochemical, small-molecule microarray, 635 nm fluorescence (AID 1098).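 Also: score merges spot fluorescence intensity with its signal-to-noise ratio.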 Particulars: small-molecule microarray binding, fluorescence 635 nm; higher = more signal.
A short description of assay [2]: small-molecule microarray binders of probe aDKK1, primary screen, biochemical, biotinylated probe, 635/667 nm fluorescence (AID 1099).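 Also: score merges 667nm spot fluorescence with signal to noise across triplicate slides.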 Particulars: higher = more signal.
A short description of assay [3]: small-molecule microarray binders of probe aCHRDL2, primary screen, biochemical, biotinylated probe, 635/667 nm fluorescence (AID 1100). Conditions: higher = more signal.
Assay [4] can be described thus: splicing luciferase reporter signal modulators, primary screen, spliceosome inhibition project, cell-based, HEK293, splice +/- reporter (AID 1101).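 Also: HEK293 cells carrying a splicing-competent luciferase reporter gene; test concentration not given here.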 Conditions: luminescence, 24 h, higher = more signal, called active from +8 up or from −8 down. For orientation: A reporter such as luciferase makes a cellular process visible.
The target of assay [5] is Fibroblast growth factor 10 (Homo sapiens) (UniProt O15520). Description: FGF10 binders on small-molecule microarrays, primary screen, biochemical, small-molecule microarray, 635 nm fluorescence (AID 1102). Particulars: FGF10 binding, fluorescence 635 nm, higher = more signal.
Assay [6] concerns glycogen synthase kinase-3 (GSK3A per assay name; protocol says GSK3B). Description: GSK3 binders on small-molecule microarrays, primary screen, biochemical, small-molecule microarray, 635 nm fluorescence, GSK3A (AID 1103). Also: the record names both GSK3A and GSK3B. Particulars: small-molecule microarray binding, fluorescence 635 nm; higher = more signal.
In assay [7] the target is Epidermal growth factor receptor (Homo sapiens) (UniProt P00533). Description: EGFR binders on small-molecule microarrays, primary screen, biochemical, small-molecule microarray, 635 nm fluorescence (AID 1104).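 Also: score merges 667 nm emission intensity with spot signal to noise over triplicate slides.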 Conditions: EGFR binding, higher = more signal.
Assay [8] concerns the target Follistatin-related protein 3 (Homo sapiens) (UniProt O95633). Description: FSTL3 binders on small-molecule microarrays, primary screen, biochemical, small-molecule microarray, 635 nm fluorescence (AID 1105).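 Also: score merges emission near 667 nm and signal to noise per printed spot across three slides.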 Particulars: FSTL3 binding, higher = more signal.
The target of assay [9] is Dickkopf-related protein 1 (Homo sapiens) (UniProt O94907). Description: DKK1 binders on small-molecule microarrays, primary screen, biochemical, small-molecule microarray, 635 nm fluorescence scan (AID 1106).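 Also: score merges emission near 667 nm with signal to noise over three replicate slides.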 Conditions: DKK1 binding, higher = more signal.
Assay [10] relates to Inhibin beta A chain (activin A). Description: INHBA (activin A) binders on microarrays, primary screen, biochemical, small-molecule microarray, 635 nm fluorescence scan (AID 1107).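 Also: mouse activin A protein probed at 4.33 µg/mL on printed slides; score merges bound-protein fluorescence near 667 nm with spot signal-to-noise.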 Particulars: small-molecule microarray binding, higher = more signal.
The subject of assay [11] is Human papillomavirus type 1a protein E7 (residues 44-93). Description: HPV1a E7 fragment binders on microarrays, primary screen, biochemical, small-molecule microarray, residues 44-93, 635 nm fluorescence (AID 1108).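 Also: E7 fragment applied at 1 µg/mL in TBST for 1 h at 4 C; score combines spot fluorescence with its signal to noise ratio.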 Particulars: small-molecule microarray binding, fluorescence 635 nm; higher = more signal.
Assay [12] in a line: modulators of HCV replicon luciferase signal, primary screen, HCV replication inhibitor project, Huh7 cells, luciferase reporter (AID 1109).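 Also: huh7 hepatoma cells harbouring a luciferase neomycin HCV replicon reporter; luciferase luminescence as measure of HCV replicon replication; test concentration not given here.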 Conditions: 48 h, higher = more signal.
Assay [13] concerns the target Left-right determination factor 2 (Homo sapiens) (UniProt O00292). Description: LEFTY2 binders on small-molecule microarrays, primary screen, biochemical, small-molecule microarray, 635 nm fluorescence scan (AID 1110). Conditions: LEFTY2 binding, higher = more signal.
The target of assay [14] is Calmodulin-1 (Homo sapiens) (UniProt P0DP23). Description: CALM1 binders on microarrays, EGTA buffer, profiling panel, biochemical, small-molecule microarray, Cy5-labelled CALM1 (AID 1111).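 Also: labelled calmodulin applied in Tris saline Tween buffer holding calcium plus EGTA and DTT.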 Conditions: Cy5-CALM1 binding fluorescence, higher = more signal.
Assay [15] has the same target. Description: calcium-bound CALM1 binders on microarrays, profiling panel, artefact control for SMM control-protein annotation, biochemical, small-molecule microarray, Cy5-labelled CALM1, plus calcium (AID 1112).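 Also: score merges spot fluorescence with signal to noise from triplicate slides.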 Particulars: Cy5-CALM1 binding fluorescence, higher = more signal.
Assay [16] in a line: small-molecule microarray binders of probe aWnt5a, primary screen, biochemical, biotinylated probe, 635/667 nm fluorescence (AID 1113).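 Also: score merges 667 nm fluorescence intensity with signal-to-noise per printed feature.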 Conditions: higher = more signal.
Assay [17] in a line: small-molecule microarray binders of probe aShh, primary screen, biochemical, biotinylated probe, 635/667 nm fluorescence (AID 1114).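 Also: probe is biotin-labelled aShh protein from a stem cell growth factor screen; measures binding of labelled protein to compounds printed on the slide; score merges feature fluorescence at 667 nm with signal-to-noise.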 Particulars: higher = more signal.
Assay [18] in a line: small-molecule microarray binders of probe aNog, primary screen, biochemical, biotinylated probe, 635/667 nm fluorescence (AID 1115).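 Also: probe is biotinylated aNog protein used at 0.15 µg/mL for 1 h at 4 C; z-score combines 667 nm fluorescence of each spot with its signal to noise.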 Conditions: higher = more signal.
Assay [19] concerns the target Torsin-1A-interacting protein 1 (Homo sapiens) (UniProt Q5JTV8). Description: LAP1 binders from COS7 cell lysate, primary screen, small-molecule microarray, 635/667 nm fluorescence (AID 1116). Particulars: COS7-hLAP1 lysate binding, 635 nm fluorescence, higher = more signal.
Assay [20] addresses Alpha-bungarotoxin (Bungarus multicinctus) (UniProt P60615). Description: alpha-bungarotoxin binders on microarray, profiling panel, artefact control for SMM control protein annotation, biochemical, small-molecule microarray, Alexa647 label, 635/667 nm fluorescence (AID 1117). Conditions: alpha-BTX-A647 binding fluorescence, higher = more signal.

Left-right determination factor 2 (Homo sapiens), sequence (O00292 whole entry, looked up): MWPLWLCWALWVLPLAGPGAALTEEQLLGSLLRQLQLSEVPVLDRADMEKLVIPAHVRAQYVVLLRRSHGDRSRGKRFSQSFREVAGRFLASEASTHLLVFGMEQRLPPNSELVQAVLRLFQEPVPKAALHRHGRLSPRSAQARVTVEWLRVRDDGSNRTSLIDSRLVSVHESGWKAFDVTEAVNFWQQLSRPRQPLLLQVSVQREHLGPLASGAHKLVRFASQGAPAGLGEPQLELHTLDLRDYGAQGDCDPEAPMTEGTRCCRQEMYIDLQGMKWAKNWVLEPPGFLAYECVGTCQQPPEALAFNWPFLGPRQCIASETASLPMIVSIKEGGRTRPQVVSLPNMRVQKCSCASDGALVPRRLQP
Epidermal growth factor receptor (Homo sapiens), sequence (P00533 whole entry, looked up): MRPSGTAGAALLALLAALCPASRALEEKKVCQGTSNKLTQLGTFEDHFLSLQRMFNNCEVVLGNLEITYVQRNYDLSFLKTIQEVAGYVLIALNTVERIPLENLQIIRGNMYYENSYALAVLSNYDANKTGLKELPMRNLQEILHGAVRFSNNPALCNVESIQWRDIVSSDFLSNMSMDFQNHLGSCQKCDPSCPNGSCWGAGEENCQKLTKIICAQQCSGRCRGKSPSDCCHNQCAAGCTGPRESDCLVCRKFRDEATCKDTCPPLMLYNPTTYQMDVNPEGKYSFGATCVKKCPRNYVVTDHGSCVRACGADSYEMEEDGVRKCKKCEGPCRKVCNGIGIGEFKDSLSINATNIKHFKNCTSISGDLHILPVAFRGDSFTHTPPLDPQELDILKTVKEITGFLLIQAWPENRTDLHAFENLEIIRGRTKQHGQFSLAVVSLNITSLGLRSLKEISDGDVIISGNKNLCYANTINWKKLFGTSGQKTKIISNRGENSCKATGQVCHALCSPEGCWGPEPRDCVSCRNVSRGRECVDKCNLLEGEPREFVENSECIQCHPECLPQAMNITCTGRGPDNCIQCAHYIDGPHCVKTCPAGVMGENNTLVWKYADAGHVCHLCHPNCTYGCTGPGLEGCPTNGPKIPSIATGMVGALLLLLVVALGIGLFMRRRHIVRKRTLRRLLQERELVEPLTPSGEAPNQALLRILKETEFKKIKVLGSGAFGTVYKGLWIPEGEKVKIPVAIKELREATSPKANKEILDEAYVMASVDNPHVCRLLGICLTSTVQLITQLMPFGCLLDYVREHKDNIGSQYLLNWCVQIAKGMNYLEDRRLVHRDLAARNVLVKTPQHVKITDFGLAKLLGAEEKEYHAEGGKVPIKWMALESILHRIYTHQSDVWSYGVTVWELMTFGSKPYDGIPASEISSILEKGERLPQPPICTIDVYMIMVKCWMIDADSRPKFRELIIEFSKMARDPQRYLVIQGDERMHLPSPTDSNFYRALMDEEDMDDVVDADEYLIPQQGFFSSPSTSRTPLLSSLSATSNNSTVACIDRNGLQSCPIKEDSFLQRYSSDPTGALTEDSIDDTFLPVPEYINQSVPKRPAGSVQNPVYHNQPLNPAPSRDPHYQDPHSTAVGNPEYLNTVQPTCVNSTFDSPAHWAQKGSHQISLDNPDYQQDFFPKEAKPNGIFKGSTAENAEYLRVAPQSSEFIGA
Alpha-bungarotoxin (Bungarus multicinctus), sequence (P60615 whole entry, looked up): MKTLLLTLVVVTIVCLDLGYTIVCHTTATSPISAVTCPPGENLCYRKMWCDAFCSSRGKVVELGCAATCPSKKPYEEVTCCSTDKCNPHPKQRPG
Dickkopf-related protein 1 (Homo sapiens), sequence (O94907 whole entry, looked up): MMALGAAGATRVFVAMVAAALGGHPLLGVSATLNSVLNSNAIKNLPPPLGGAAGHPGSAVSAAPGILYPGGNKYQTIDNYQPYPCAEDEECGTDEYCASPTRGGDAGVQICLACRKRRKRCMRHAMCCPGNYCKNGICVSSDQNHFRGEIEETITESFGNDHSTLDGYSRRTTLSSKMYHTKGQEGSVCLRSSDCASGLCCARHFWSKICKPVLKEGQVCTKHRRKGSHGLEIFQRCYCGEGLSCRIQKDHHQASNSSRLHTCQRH
Torsin-1A-interacting protein 1 (Homo sapiens), sequence (Q5JTV8 whole entry, looked up): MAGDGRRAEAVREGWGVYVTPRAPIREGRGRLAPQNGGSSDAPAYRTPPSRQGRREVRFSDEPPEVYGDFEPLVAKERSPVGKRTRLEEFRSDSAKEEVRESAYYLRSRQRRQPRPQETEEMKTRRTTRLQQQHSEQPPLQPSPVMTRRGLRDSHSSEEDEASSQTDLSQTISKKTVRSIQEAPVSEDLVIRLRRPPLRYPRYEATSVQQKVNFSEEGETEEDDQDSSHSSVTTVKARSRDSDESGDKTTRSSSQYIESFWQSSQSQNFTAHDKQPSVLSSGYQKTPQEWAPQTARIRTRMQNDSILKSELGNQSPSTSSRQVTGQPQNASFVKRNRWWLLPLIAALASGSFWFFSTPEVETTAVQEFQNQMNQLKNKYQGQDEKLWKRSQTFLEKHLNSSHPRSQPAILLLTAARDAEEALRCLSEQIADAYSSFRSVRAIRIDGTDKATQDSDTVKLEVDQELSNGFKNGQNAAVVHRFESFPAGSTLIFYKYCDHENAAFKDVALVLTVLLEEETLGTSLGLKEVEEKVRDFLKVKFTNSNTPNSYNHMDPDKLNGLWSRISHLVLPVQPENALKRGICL
Follistatin-related protein 3 (Homo sapiens), sequence (O95633 whole entry, looked up): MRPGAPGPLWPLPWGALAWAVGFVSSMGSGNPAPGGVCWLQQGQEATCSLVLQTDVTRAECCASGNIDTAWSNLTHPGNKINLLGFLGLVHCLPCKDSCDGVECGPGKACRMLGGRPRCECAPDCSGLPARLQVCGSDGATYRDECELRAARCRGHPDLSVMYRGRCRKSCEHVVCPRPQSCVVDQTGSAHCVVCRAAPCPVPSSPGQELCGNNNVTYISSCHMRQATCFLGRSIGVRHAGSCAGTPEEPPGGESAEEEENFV
Fibroblast growth factor 10 (Homo sapiens), sequence (O15520 whole entry, looked up): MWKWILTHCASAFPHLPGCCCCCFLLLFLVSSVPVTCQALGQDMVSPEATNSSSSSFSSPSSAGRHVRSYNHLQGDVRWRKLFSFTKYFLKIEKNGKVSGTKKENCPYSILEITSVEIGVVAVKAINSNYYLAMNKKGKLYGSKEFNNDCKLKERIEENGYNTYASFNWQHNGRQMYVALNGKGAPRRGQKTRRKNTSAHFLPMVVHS

For the compound `CCN1C(=O)[C@H]2[C@@H]3C(=CC[C@H]2C1=O)C(=O)[C@H]1O[C@H]1[C@H]3O`, the composite z-score in assay [1] was 0.641; in [2], -0.409; in assay [3] it was -0.722; in assay [5] it was 1.06; in [6], 1.11; in assay [7], 0.827. In addition, the composite z-score was 1.28 in assay [8]; 1.17 in [9]; 0.065 in assay [10]; 0.53 in [11]; 0.705 in assay [13]; -0.575 in assay [14]. Moreover, the composite z-score in [15] was -1.4; in [16] it was 0.0559; in [17], -0.138; in assay [18], -0.144; in assay [19], 0.282; in assay [20], 0.0607. Besides, the figures for the z-score in [4] and in assay [12] were 17 (active) and -5.32, respectively.
Turning to `CC(=O)OC[C@H]1O[C@H](CC=NOC(C)CN2CCCCc3nc(C)c(C)cc32)C=C[C@@H]1OC(C)=O` (stereo not given in full), the composite z-score is 1.14 in assay [1]; -0.0799 in assay [2]; -0.199 in assay [3]; 0.83 in assay [5]; 1.31 in assay [6]; 1.59 in [7]. The composite z-score in [8] is 1.31; in assay [9] it was 1.68; in assay [10], 1.13; in [11], 1.11; in assay [13], 1.08; in [14] it was -0.208. Further, the composite z-score was -0.745 in [15]; 0.0044 in assay [16]; -0.179 in assay [17]; 0.0805 in assay [18]; 0.556 in [19]; 0.971 in assay [20]. Further, the z-score in [4] is 0.375 (inactive); in assay [12], -0.339.
In the case of `CO[C@H]1COC(=O)CC=C[C@H](C)[C@H](OC)COC(=O)[C@@H](C)NC(=O)CC=C[C@@H]1C`, the composite z-score in [1] is 1.65; in assay [2], -0.407; in [3] it was -1.19; in assay [5] it was 0.777; in [6] it was 0.507; in assay [7] it was 0.383. The composite z-score in [8] is 1.36; in [9], 1.56; in assay [10], 1.64; in assay [11], -2.87; in [13], 0.953; in assay [14], -0.735. For the same compound, the composite z-score in [15] is -1.49; in assay [16], -0.101; in assay [17] it was -0.0681; in assay [18], -0.21; in [19], 0.229; in assay [20] it was -0.32. In addition, the z-score in assay [4] is -0.59 (inactive); in assay [12] it was -2.14.
For `CCOC(=O)[C@H](CC(C)C)NC(=O)CCC1CC(OC(=O)NCc2ccc3c(c2)OCO3)CC2(CCCC(COC(=O)NCCOC)O2)O1` (stereo not given in full), the composite z-score in assay [1] is 0.622; in assay [2], -0.27; in [3], -0.261; in assay [5], 0.495; in [6], 0.627; in assay [7], 0.184. The composite z-score was 0.864 in [8]; 0.336 in assay [9]; 0.637 in assay [10]; 0.522 in [11]; 0.249 in [13]; 0.221 in [14]. For the same compound, the composite z-score in assay [15] was -0.491; in [16], -0.0792; in [17] it was -0.2; in assay [18], -0.0615; in assay [19] it was 0.956; in [20], 1.05. Also, the z-score in assay [4] is -0.191 (inactive); in assay [12], -0.322.
For `CCOC(=O)[C@H](Cc1ccccc1)NC(=O)CCC1CC(OC(=O)NCCc2ccc(F)cc2)CC2(CCCC(COC(=O)NCc3cccc(C(F)(F)F)c3)O2)O1` (stereo not given in full), the composite z-score is 0.863 in assay [1]; -0.139 in assay [2]; -0.311 in assay [3]; 0.904 in assay [5]; 1.06 in assay [6]; 0.818 in assay [7]. Moreover, the composite z-score in assay [8] is 0.786; in assay [9], 0.484; in assay [10], -0.335; in assay [11] it was 1.3; in [13] it was 0.763; in assay [14], 1.43. Besides, the composite z-score is 0.465 in [15]; -0.154 in assay [16]; -0.221 in assay [17]; 0.0498 in assay [18]; 0.109 in [19]; 1.04 in [20]. The z-score in [4] was -0.891 (inactive); in assay [12] it was -1.8.
As to `CC(C)=CCCC(C)=CCON=C1C[C@@H](O)[C@@H](O)[C@@H]2[C@@H]3C(=O)N([C@@H](C)c4ccccc4)C(=O)[C@@H]3CC[C@@H]12`, the composite z-score in assay [1] was 0.277; in [2] it was -0.213; in assay [3], -0.572; in [5], 0.461; in [6] it was 0.598; in [7], 0.407. Besides, the composite z-score was 0.319 in assay [8]; 0.134 in assay [9]; 0.521 in assay [10]; 0.257 in assay [11]; 0.898 in assay [13]; -0.544 in [14]. The composite z-score is -0.406 in assay [15]; -0.012 in [16]; -0.289 in [17]; -0.247 in [18]; 0.222 in [19]; 0.551 in assay [20]. In addition, the z-score in assay [4] is -0.168 (inactive); in [12] it was 0.0308.
